In the supplement of paper PMC5641865, “A screen for kinase inhibitors identifies antimicrobial imidazopyridine aminofurazans as specific inhibitors of the Listeria monocytogenes PASTA kinase PrkA” (The Journal of Biological Chemistry, 2017):
± gives the standard deviation of the averaged measurements.

Test system: Listeria monocytogenes 10403S
Test: growth inhibition relative to ceftriaxone-alone control; higher = stronger potentiation of ceftriaxone growth inhibition
Details: 10 µM; ceftriaxone 1 ug/ml; 12 h
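Further: End-point A600 read in BHI broth at 37 °C with 2% DMSO, inhibition computed as (1 − OD with compound plus ceftriaxone ÷ OD with ceftriaxone only) × 100.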

Compound | growth inhibition [%]
N#CC1(c2ccc(NC(=O)c3cccnc3NCc3ccncc3)cc2)CCCC1 [Apatinib (YN968D1)] | 12.7 ± 6.2
COc1ccc(S(=O)(=O)N(C(C)=O)c2ccccc2/C=C/c2cc[n+]([O-])cc2)cc1 | 13.3 ± 8.8
CC(C)(C)c1cnc(CSc2cnc(NC(=O)C3CCNCC3)s2)o1 | 29.5 ± 24
COc1cc2nccc(Oc3ccc(NC(=O)Nc4cc(C)on4)c(Cl)c3)c2cc1OC [Tivozanib (AV-951)] | 23.7 ± 1.2
CS(=O)(=O)CCNCc1ccc(-c2ccc3ncnc(Nc4ccc(OCc5cccc(F)c5)c(Cl)c4)c3c2)o1 [Lapatinib Ditosylate (Tykerb)] | 42 ± 16
Cc1ccc(NC(=O)c2ccc(CN3CCN(C)CC3)cc2)cc1Nc1nc(-c2cccnc2)cs1 [Masitinib (AB1010)] | 36.7 ± 26
NC(=O)c1ccc(N(C(N)=O)c2c(F)cccc2F)nc1-c1ccc(F)cc1F | 3.69 ± 12
CCCN1CCC=C(c2ccc(Nc3nc(Nc4ccccc4C(N)=O)c4cc[nH]c4n3)c(C)c2)C1 | -7.58 ± 1.9
Cc1cc(O)cc(C)c1/C=C/c1cncc(C(=O)N(C)C)c1 | -3.75 ± 3.3
CS(=O)(=O)CCNCc1ccc(-c2ccc3ncnc(Nc4ccc(OCc5ccccc5)cc4)c3c2)o1 | -2.04 ± 4.2
CNC(=O)c1cc(Oc2ccc(NC(=O)Nc3cc(C(C)(C)C)nn3-c3ccc4ncccc4c3)c(F)c2)ccn1 [DCC-2036 (Rebastinib)] | 21 ± 0.51
[O-][S+]1CCN(Cc2ccc(-c3ccc4ncnc(Nc5ccc(OCc6ccccc6)c(Cl)c5)c4c3)o2)CC1 | 2.22 ± 6.4
COc1ccc2cc(-c3c(-c4ccncc4)nc(-c4ccc([S+](C)[O-])cc4)n3C)ccc2c1 (stereo not drawn) | 12 ± 0.7
COc1ccc2ncnc(Nc3ccc(OCc4ccccc4)cc3)c2c1 | 1.99 ± 13
CC(=O)Nc1cccc(C#Cc2cncnc2Nc2ccc(OCc3cccc(F)c3)c(Cl)c2)n1 | -0.967 ± 4.2
CC(C)NC[C@@H](C(=O)N1CCN(c2ncnc3c2[C@H](C)C[C@H]3O)CC1)c1ccc(Cl)cc1 | 23.5 ± 8.6
CCN1CCN(Cc2ccc(-c3cc4c(N[C@H](C)c5ccccc5)ncnc4[nH]3)cc2)CC1 | 22.1 ± 4.2
COc1ccc2c(Oc3ccc(NC(=O)c4c(C)n(CC(C)(C)O)n(-c5ccccc5)c4=O)nc3)ccnc2c1 | 28.9 ± 13
CC[C@H](Nc1ncnc2[nH]cnc12)c1nc2cccc(F)c2c(=O)n1-c1ccccc1 | 21.7 ± 23

Compound | growth inhibition [%]
Fc1ccc(-c2nn3ncccc3c2-c2ccnc(Nc3ccc4c(c3)OCCO4)n2)cc1 | -7.99 ± 5.2
COc1cc(CCc2cc(NC(=O)c3ccc(N4CC(C)NC(C)C4)cc3)n[nH]2)cc(OC)c1 (stereo not drawn) | 38.3 ± 21
COc1ccc2cc(-c3c(-c4ccncc4)nc(-c4ccc(S(C)(=O)=O)cc4C)n3C)ccc2c1 | -1.1 ± 3.1
Cc1c(NC(=O)OC[C@@H]2COCCN2)cn2ncnc(Nc3ccc4c(cnn4Cc4cccc(F)c4)c3)c12 | 44.1 ± 20
COc1cc2nccc(Oc3ccc(NC(=O)NC4CC4)c(Cl)c3)c2cc1C(N)=O [E7080 (Lenvatinib)] | 5.83 ± 14
COc1ccc2c3n(c(=NC(=O)c4cccnc4)nc2c1OC)CCN3 | -0.968 ± 4.8
CNC(=O)c1cncc(/C=C/c2ccccc2Cl)c1 | -3.04 ± 0.74
NS(=O)(=O)c1ccc(N/N=C2\C(=O)Nc3ccc(C(=O)NCCCn4ccnc4)cc32)cc1 | -3.24 ± 3.3
O=C(Nc1ccc(Oc2ccc3[nH]c(NC(=O)c4ccco4)nc3c2)cc1)Nc1cc(C(F)(F)F)ccc1F | 9.02 ± 5.9
COc1ccc(-c2nn3ncccc3c2-c2ccnc(Nc3ccc(F)c(F)c3)n2)cc1 | -0.06 ± 1.5
CO[C@H]1C[C@@H]2CC[C@@H](C)[C@@](O)(O2)C(=O)C(=O)N2CCCC[C@H]2C(=O)O[C@H]([C@H](C)C[C@@H]2CC[C@@H](O)[C@H](OC)C2)CC(=O)[C@H](C)/C=C(\C)[C@@H](O)[C@@H](OC)C(=O)[C@H](C)C[C@H](C)/C=C/C=C/C=C/1C [Rapamycin (Sirolimus)] | 30.2 ± 26
O=C(O)c1ccc2c(c1)nc(Nc1cccc(Cl)c1)c1ccncc12 [CX-4945 (Silmitasertib)] | 76.2 ± 9.6
CO[C@H]1C[C@@H]2CC[C@@H](C)[C@@](O)(O2)C(=O)C(=O)N2CCCC[C@H]2C(=O)O[C@H]([C@H](C)C[C@@H]2CC[C@@H](OC(=O)C(C)(CO)CO)[C@H](OC)C2)CC(=O)[C@H](C)/C=C(\C)[C@@H](O)[C@@H](OC)C(=O)[C@H](C)C[C@H](C)/C=C/C=C/C=C/1C [Temsirolimus (Torisel)] | 19.8 ± 59
CCC[C@H](NC(=O)/C(C#N)=C/c1cccc(Br)n1)c1ccccc1 | 99.32 ± 0.54
CS(=O)(=O)Nc1ccc(N/C=C2\C(=O)Nc3ccccc32)cc1 | -14.6 ± 19
C[C@@H]1COC(Nc2ccc3ncnc(Nc4ccc(OCc5nccs5)c(Cl)c4)c3c2)=N1 | 70.8 ± 5
CN(c1ccc(NC(=O)Nc2c(Cl)cccc2Cl)cc1)c1ccnc(Nc2cccc(CS(C)(=O)=O)c2)n1 | -2.91 ± 0.88
CCS(=O)(=O)Nc1ccc2c(c1)/C(=C(/Nc1ccc(CN3CCCCC3)cc1)c1ccccc1)C(=O)N2 [Hesperadin] | 19.3 ± 11
Cc1ccc(-n2nc(C(C)(C)C)cc2NC(=O)Nc2ccc(OCCN3CCOCC3)c3ccccc23)cc1 [BIRB 796 (Doramapimod)] | 10.5 ± 14
